HCMV inh – human cytomegalovirus inhibition; HFF cells, HCMV-luciferase reporter, 72 h; hits give low values; activity change, negative = inhibition, % at 57.5 µM; actives 4.5% (n = 410,000); in the data active = activity change below about -60%; inconclusive = no clear call, values can overlap the other calls; inactive = above about -39%
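Luciferase read-out from HCMV-luciferase-infected HFFs (MOI 1 PFU/cell) 72 h post infection at 37C; compounds added after 16 h cell attachment; activity normalized between buffer-only basal and Salinomycin (10uM) inhibitor controls.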
HCV inh – HCV inhibition; Huh7.5.1 HCVcc-Cre infection, luciferase reporter, 44 h; Potency, µM (top dose mostly 41.8 µM), without a hit: at the top dose activity change, negative = inhibition, most hits filed as inhibitors; actives 3.4% (n = 340,000); also: potency is read from the fitted curve at half-maximal effect
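Cells seeded at 1,000/well and cultured 4 h, then compounds added followed by HCVcc-Cre virus (~0.5 moi). After 44 h further culture, luciferase substrate was added, plates held 15 min at room temperature, and luminescence read for 15 sec.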
FMDV inh – foot and mouth disease virus antiviral activity; FMDV antiviral cell-based qHTS; actives 1.2% (n = 410,000); Potency, µM (highest dose often 57.9 µM), for the others: top-dose activity change, negative = inhibition, usual class: inhibitors; calls by dose curve; tested in HEK293T cells; also: read-out not given here; potency is read from the fitted curve at half-maximal effect; nearly all actives have a fitted effect of over 45% in size
MARV entry inh – blocks Marburg virus binding to or entry into cells | Marburg virus pseudotyped entry inhibition, cell reporter | Potency, µM (titrated, usually from 37.8 µM), for inactives: at the top dose activity change, negative = inhibition, hits mostly inhibitors | actives 1.8% (n = 300,000) | AID 540276; calls by dose curve; tested in HEK293 cells; also: potency is read from the fitted curve at half-maximal effect
LASV entry inh – inhibitors of Lassa virus binding or cell entry. actives 1.2% (n = 300,000). Potency, µM (series often up to 37.9 µM), for inactives: top-dose activity change, negative = inhibition, hits mostly inhibitors. Lassa virus pseudotype entry inhibition, cell reporter; calls by dose curve; tested in HEK293 cells; also: potency is read from the fitted curve at half-maximal effect; nearly all actives have a fitted effect of over 50% in size
FBPA Giardia inh – blocks Giardia fructose-bisphosphate aldolase activity; actives 0.71% (n = 290,000); AID 2451; Potency, µM (titrated, usually from 59.6 µM), without a hit: top-dose activity, negative = inhibition, usual class: inhibitors; A8B2U2; purified Giardia FBPA; also: potency is read from the fitted curve at half-maximal effect; nearly all actives have a fitted effect of over 55% in size
Target sequence (A8B2U2 whole entry, looked up): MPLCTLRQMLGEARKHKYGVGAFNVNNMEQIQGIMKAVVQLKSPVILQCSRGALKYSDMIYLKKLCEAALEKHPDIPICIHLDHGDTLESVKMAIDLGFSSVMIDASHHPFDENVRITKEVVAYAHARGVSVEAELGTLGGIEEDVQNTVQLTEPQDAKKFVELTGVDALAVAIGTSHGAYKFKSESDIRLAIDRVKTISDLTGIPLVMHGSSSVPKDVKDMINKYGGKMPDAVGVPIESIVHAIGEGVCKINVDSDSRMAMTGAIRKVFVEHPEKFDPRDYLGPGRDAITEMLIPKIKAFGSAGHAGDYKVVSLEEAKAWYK
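Giardia FBPA (40 nM reagent) was preincubated 10 min at RT with compound (up to 57.5 uM final), then substrate plus GAPDH/TPI/NAD/arsenate coupling system with diaphorase/resazurin was added; resorufin fluorescence (525/598 nm) was read after 20 min.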
An asterisk follows results filed as active; ? = inconclusive; · = no result given; [ ] = dose if it differs, or a comment. Most compounds without a hit are left out; they make up all but 8.3% or so of the library. Unless noted, calls follow the shape of the dose curve; as a rule, active = well fitted curve in the direction sought with a large enough effect; inconclusive = small, poorly fitted or top-dose-only effect, or another doubt; inactive = no such curve, though single readings can be large; an effect the other way counts as inactive or inconclusive. % is scaled to controls: 0 for no effect and ±100 for the full control effect.

SMILES	HCMV inh	HCV inh	FMDV inh	MARV entry inh	LASV entry inh	FBPA Giardia inh
Clc1ccc(-c2nnnn2-c2ccc(Cl)cc2)cc1	-7	-14%	-12%	?	3%[46.1 µM]	-4%
CS(=O)(=O)N1CCC2(CCCN(c3cccc(-c4ccccc4)c3)C2)CC1	·	·	-2%	·	·	-10%
CCOC(=O)C1CCN(C(c2cccc(F)c2)c2c(O)cc(C)n(Cc3ccco3)c2=O)CC1 (stereo unspecified)	22	·	-25%	·	0%[46.1 µM]	·
O=CC1=C(c2ccccc2)Oc2ccccc2O1	-94*	-20%	?	7.9µM*	?	14%
CCCc1nc2ccccc2c(C(=O)OCC(=O)Nc2cccc(S(=O)(=O)N3CCOCC3)c2)c1CC	0	8.9µM*	-1%	?	18µM*	-5%
COc1ccc(CC(=O)N2CCc3cc(OC)c(OC)cc3C2COc2ccc3c(C)cc(=O)oc3c2)cc1OC (stereo unspecified)	8	·	-2%	?	5%[46.1 µM]	·
O=S(=O)(CC(CN1CCCC1)N1CCCC1)c1ccc2ccccc2c1 (stereo unspecified)	-102*	10µM*	0%	18µM*	10µM*	5%
COc1cc(OC)cc(-c2c(C#Cc3ccsc3)c3cc(-c4cccc5[nH]cc(C=O)c45)ccc3n2C)c1	-1	10µM*	-2%	·	·	·
Cc1cc(C)cc(NC2=C(c3ccccc3)C(=O)c3ccccc32)c1	-24	·	?	6%[46.1 µM]	2%[46.1 µM]	·
C[C@@]12C(=O)OC(=O)[C@@]1(C)[C@H]1CC[C@@H]2O1	·	·	·	3.3µM*	·	·
Cc1ccc(C)c2sc(N3CCN(C(=O)c4ccc([N+](=O)[O-])o4)CC3)nc12	-7	?	?	13µM*	?	·
COc1ccc(NC(=O)CN2C(=O)CC(c3ccc(C)c(C)c3)=Nc3ccccc32)cc1OC	35	·	0%	·	?	·
Clc1ccc(Cn2cc(/C=N/n3cnnc3)c3ccccc32)cc1	7	10µM*	?	-24%	?	0%
CCC(O)c1nc2ccccc2n1CCOc1cc(C)cc(C)c1 (stereo unspecified)	29	·	-29%	?	?	·
O=C(Nc1ccc(-c2nc3cccnc3s2)cc1)c1ccc(Cl)nc1	-12	?	30%	4%[46.1 µM]	14%	7%
O=C(Nc1cccc(Cl)c1)Nc1ccc2nc(-c3ccc(F)c(Cl)c3)nn2c1	80	·	·	·	·	·
CC(C)(C)OC(=O)C[C@@H]1C/C=C\C[C@H](CC(=O)N(CCO)Cc2ccccc2)C(=O)N2CCC[C@H]2COC1=O	0	1.1µM*	-22%	·	·	·
COC(=O)C1=C(C)NC(C)=C(C(=O)OCCCN2CCC(c3ccccc3)(c3ccccc3)CC2)C1c1cccc([N+](=O)[O-])c1 (stereo unspecified)	·	·	21%[39.8 µM]	·	·	·
Cc1ccc(-c2nn(-c3ccccc3)cc2CO)cc1	-8	-2%	39%	13%	?	11%
COc1c(Cl)cc(Cl)cc1/C=C/C(=O)c1ccc(NC(=O)c2cccs2)cc1	-99*	14µM*	0%	11µM*	?	2%
CC1CC(C)CC(C)C(O)C(C#N)=CC=CCC(C2CCCC2C(=O)O)OC(=O)CC(O)C(C)C1 (stereo unspecified)	-97*	?	?	0.45µM*	1.4µM*	·
COc1ccc(NC(=O)N2CCCC(c3nc(-c4ccc(C(C)C)cc4)no3)C2)cc1 (stereo unspecified)	?	10µM*	?	-26%	2%	-1%
CCc1ccc(NC(=S)NC2CC3CCCC(C2)N3Cc2cccs2)cc1 (stereo unspecified)	-31	7.9µM*	·	?	?	0%
Cc1ccn2c(Nc3ccc4c(c3)OCO4)c(-c3ccccn3)nc2c1	-98*	?	?	?	?	-26%
Cc1cc(Br)ccc1OCCCCNC(C)(C)C	-28	13µM*	-15%	?	-23%	-17%
SMILES	HCMV inh	HCV inh	FMDV inh	MARV entry inh	LASV entry inh	FBPA Giardia inh
CCOC(=O)C1(CCOc2ccccc2)CCN(Cc2ccc(NC(C)=O)cc2)CC1	30	-24%	?	-22%[46.1 µM]	7%	1%
Cn1c(=O)n(CC(=O)O)c(=O)c2c1nc1n2CCCN1CCc1ccccc1	-13	7%	-8%	·	·	-1%
COc1ccc(C(=O)c2cnc3ccccc3c2-c2ccccc2)cc1	?	13µM*	?	?	0%	·
NS(=O)(=O)c1ccc(CCNc2ncnc3sccc23)cc1	?	5.6µM*	?	?	?	-1%
CCN1CCN(S(=O)(=O)c2ccc(Cl)c(C(=O)N(CC)Cc3ccccc3)c2)CC1	-18	?	-15%	-7%	-10%	·
CN=C(NC#N)NCCSCC1N=CN=C1C (stereo unspecified)	·	·	·	7%	·	·
CCCCOc1ccc(S(=O)(=O)Nc2ccc(-c3ccc(N4CCCCC4)nn3)cc2)cc1	56	·	22%	·	7%[46.1 µM]	·
O=C1CN(C(=O)c2cccc(Br)c2)C(c2ccccc2)c2cc(Cl)ccc2N1 (stereo unspecified)	-63*	·	-14%	·	?	·
CCN1C(=O)C2(c3ccccc31)c1c(oc3ccccc3c1=O)C(=O)N2CCOC (stereo unspecified)	-7	·	-1%	8%[46.1 µM]	14%[46.1 µM]	·
CCC(C)(C)NC(=S)Nc1ccc(-c2nc3ccc(C)cc3s2)cc1	96	-21%	30%	?	?	3%
CC(C)C[C@H](NC(=O)[C@H](CCC(N)=O)NC(=O)[C@H](CCCCN)NC(=O)[C@H](CCC(N)=O)NC(=O)[C@@H](N)CCC(=O)O)C(=O)N[C@@H](CCC(N)=O)C(=O)O	·	·	-5%[6.7 µM]	·	·	·
COc1cccc(Nc2nc(-c3sc(C)nc3C)cs2)c1	10	5µM*	-14%	·	·	3%
COc1ccccc1C=NN=C(NN=Cc1ccccc1OC)NN=Cc1ccccc1OC	26	13µM*	?	?	13µM*	·
O=C(CSc1ccc(Cl)cc1)Nc1ccccc1N1CCN(C(=O)c2ccccc2)CC1	-21	-24%	13µM*	?	16µM*	0%
CCOC(=O)c1cc(-c2ccncc2)nc2c1c(C)nn2C	-3	?	?	?	-17%	-1%
Cc1cc2c(cc1C)CSC(c1ccccc1O)SC2	?	?	-8%	?	-23%	-10%
Cc1ccc(NC(=O)c2ccc(S(=O)(=O)N3CC(C)CC(C)C3)cc2)cc1S(=O)(=O)N1CCOCC1 (stereo unspecified)	?	7.9µM*	?	·	·	·
CCC(=O)c1cn(CC(=O)Nc2ccccc2)c2ccccc12	3	-11%	-6%	?	?	5%
O=C(NCc1ccc2c(c1)OCO2)C(=O)NCC1OCCN1S(=O)(=O)c1ccc(Br)cc1 (stereo unspecified)	-6	10µM*	-25%	-26%[46.1 µM]	?	5%
CCOC(=O)C1=C(CCl)NC(=O)N(C(C)=O)C1c1ccccc1 (stereo unspecified)	·	·	·	-22%[14.2 µM]	?	·
Cc1ccc(C2=NN(C(=O)CCl)C(c3ccco3)C2)o1 (stereo unspecified)	-100*	8.9µM*	?	?	14%	7%

Screens deposited in PubChem BioAssay by National Center for Advancing Translational Sciences (NCATS).
